# Screening data: PubChem, Broad Institute
# In the library only some 2.3% were active in any assay of this set; here they are far more common.
# C diff HTS = C. difficile growth inhibition | Clostridium difficile clinical isolate growth, OD600, 24 h; hits give low values | growth activity, negative = inhibition, % at 16 µg/mL (by protocol) | 86,000 compounds, 0.25% hits;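 active = mean growth activity at or below -80% and every replicate also at or below -80%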;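 also: 0% = DMSO wells and -100% = levofloxacin 16 µg/mL wells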
# Pf Dd2 growth = P. falciparum Dd2 growth inhibition; activity change, % at 10 µM; SYBR Green, 72 h; hits give low values; 94,000 compounds, 2.3% hits; in the data active = activity change below about -80%
# Numbers without * were called inactive; ? = inconclusive; . = no result given; ! = a repeat was not active.
SMILES,C diff HTS,Pf Dd2 growth
COc1ccc(S(=O)(=O)N(C)C[C@@H]2OCCCC[C@@H](C)Oc3ccc(NC(=O)c4ccccc4)cc3C(=O)N([C@H](C)CO)C[C@H]2C)cc1,14.9,-84.6*
C[C@@H]1CN([C@@H](C)CO)C(=O)c2cc(NC(=O)Nc3cccc4ccccc34)ccc2O[C@@H](C)CCCCO[C@@H]1CN(C)CC1CCCCC1,0.1,-87.7*
C[C@@H]1CN([C@@H](C)CO)C(=O)c2cccc(NC(=O)CCCCCC(=O)Nc3ccccc3N)c2O[C@@H]1CN(C)S(=O)(=O)c1ccccc1,-4.4,-89.5*
COc1ccc(S(=O)(=O)Nc2ccc3c(c2)C(=O)N([C@@H](C)CO)C[C@H](C)[C@H](CN(C)S(=O)(=O)c2ccc(OC)cc2)OCCCC[C@@H](C)O3)cc1,-3.5,-65.3
Cc1ccccc1-c1ccc([C@H]2[C@@H](CO)N3CCCCN(C(=O)Nc4cccc(F)c4)C[C@@H]23)cc1,10.4,22.6
CCCNC(=O)Nc1ccc2c(c1)OC[C@@H](C)N(Cc1ccccc1)C[C@@H](C)[C@H](OC)CN(C)C2=O,-1.8,-87.0*
CCC(=O)N1CC2(CN(C(=O)CN3CCOCC3)C2)c2c([nH]c3cc(OC)ccc23)[C@@H]1CO,-10.8,-0.7
CC(C)CC#Cc1ccc2c(c1)O[C@@H](CN(C)Cc1ccncc1)[C@H](C)CN([C@H](C)CO)S2(=O)=O,20.6,-76.1
COc1ccccc1-c1ccc2c(c1)O[C@@H](CN(C)S(=O)(=O)c1ccc(C)cc1)[C@H](C)CN([C@H](C)CO)S2(=O)=O,7.9,-83.8*
COc1ccc(NC(=O)N(C)C[C@@H]2OCc3ccccc3-c3c(n(C)c4ccccc34)C(=O)N([C@H](C)CO)C[C@@H]2C)c(OC)c1,6.7,30.3
COc1ccc(NC(=O)Nc2ccc3c(c2)C(=O)N([C@@H](C)CO)C[C@H](C)[C@@H](CN(C)S(=O)(=O)c2ccc(OC)cc2)OCCCC[C@H](C)O3)cc1,-1.8,-61.1
C[C@@H]1CN([C@H](C)CO)C(=O)c2cc(NC(=O)Nc3cccc4ccccc34)ccc2O[C@@H](C)CCCCO[C@H]1CN(C)Cc1ccccc1,58.5,?
CCCC(=O)Nc1ccc2c(c1)OC[C@@H](C)N(C(=O)CN(C)C)C[C@@H](C)[C@@H](OC)CN(C)C2=O,.,24.6
COc1ccc2c3c(n(C)c2c1)[C@H](CO)N(Cc1ccccc1F)CC31CN(CC2CC2)C1,.,22.7
CN1C(=O)c2cc(NC(=O)C3CCCC3)ccc2OC[C@H]2O[C@@H](CC(=O)Nc3ccccc3)CC[C@H]21,-4.1,-14.8
N#Cc1ccc(-c2ccc(C3[C@@H]4CN(C(=O)C5CCC5)C[C@H]3N4)cc2)cc1 (some centres not stated),-1.1,-90.9*!
Cc1ccc(S(=O)(=O)Nc2ccc3c(c2)CC(=O)N([C@@H](C)CO)C[C@@H](C)[C@@H](CN(C)Cc2ccc(C(=O)Nc4ccccc4N)cc2)O3)cc1,2.8,-87.7*
C[C@@H]1CCCCO[C@@H](CN(C)C(=O)Nc2ccccc2)[C@@H](C)CN([C@H](C)CO)C(=O)c2cc(NC(=O)NC3CCCCC3)ccc2O1,.,8.7
CCC(=O)N1CCCCN2[C@@H](CO)[C@H](c3ccc(C#Cc4ccccc4F)cc3)[C@@H]2C1,-8.8,-29.0
C[C@H]1CN([C@@H](C)CO)C(=O)c2cccc(NC(=O)c3nc4ccccc4s3)c2O[C@H]1CN(C)Cc1ccccc1,2.0,-22.5
C[C@@H]1CN([C@H](C)CO)C(=O)c2cccc(NC(=O)CCCCCC(=O)Nc3ccccc3N)c2O[C@H]1CN(C)C(=O)Nc1cccc2ccccc12,-0.8,-73.0
C[C@@H]1CCCCO[C@@H](CN(C)S(=O)(=O)c2ccc(F)cc2)[C@H](C)CN([C@@H](C)CO)C(=O)c2cc(NC(=O)Nc3cccc4ccccc34)ccc2O1,-4.3,-42.2
CNC[C@H]1Oc2ccc(NC(=O)CCN3CCOCC3)cc2CC(=O)N([C@@H](C)CO)C[C@@H]1C,1.7,17.8
C[C@@H]1CN([C@@H](C)CO)C(=O)Cc2cc(NC(=O)Nc3ccccc3)ccc2O[C@H]1CN(C)Cc1ccc(Oc2ccccc2)cc1,29.2,-87.1*
COc1ccc(NC(=O)N(C)C[C@H]2Oc3c(NC(=O)Nc4ccccc4)cccc3C(=O)N([C@@H](C)CO)C[C@H]2C)cc1,-9.4,-89.0*
SMILES,C diff HTS,Pf Dd2 growth
C[C@@H]1CN([C@H](C)CO)C(=O)c2cc(-c3cccnc3)cnc2O[C@@H]1CN(C)C(=O)NC1CCCC1,0.5,23.0
C[C@H](CO)N1C[C@H](C)[C@H](CN(C)C(=O)c2ccccc2)OCCCC[C@H](C)Oc2ccc(NS(=O)(=O)c3ccccc3)cc2C1=O,.,42.3
COCC#Cc1ccc2c(c1)O[C@@H](CN(C)S(=O)(=O)c1cccc(OC)c1)[C@@H](C)CN([C@@H](C)CO)S2(=O)=O,2.5,-51.8
C[C@H]1CN([C@@H](C)CO)C(=O)c2c(c3ccccc3n2C)-c2ccccc2CO[C@@H]1CN(C)S(=O)(=O)c1ccc(Cl)cc1,.,-84.8*
C[C@H](CO)N1C[C@H](C)[C@@H](CN(C)Cc2ccc(C(=O)Nc3ccccc3N)cc2)Oc2ccc(NC(=O)Cc3ccccc3)cc2CC1=O,0.6,-83.0*
O=C(C1CCCC1)N1C[C@@H]2N[C@H](C1)C2c1ccc(-c2cncnc2)cc1 (some centres not stated),3.4,-9.4
COc1ccc(NC(=O)N(C)C[C@H]2Oc3c(NC(=O)CCCCCC(=O)Nc4ccccc4N)cccc3C(=O)N([C@@H](C)CO)C[C@H]2C)cc1,5.0,-88.6*
COc1ccc2c3c(n(C)c2c1)[C@@H](CO)N(C(=O)Nc1ccc(F)cc1)CC31CN(Cc2cccc(F)c2)C1,.,6.9
O=C(C[C@@H]1C[C@@H]2c3cc(NC(=O)Nc4ccccc4)ccc3O[C@@H]2[C@@H](CO)O1)NCC1CC1,-3.5,-45.7
C[C@@H]1CN([C@H](C)CO)C(=O)c2ccccc2-c2ccccc2CO[C@@H]1CN(C)C(=O)Nc1cccc(Cl)c1Cl,-3.0,-69.3
CO[C@@H]1CN(C)C(=O)c2ccc(NC(C)=O)cc2OC[C@H](C)N(C(=O)c2cccnc2)C[C@H]1C,-0.9,3.4
COCC(=O)Nc1ccc2c(c1)OC[C@H](C)N(C(=O)COC)C[C@@H](C)[C@@H](OC)CN(C)C2=O,.,-23.7
COc1ccc(-c2ccccc2[C@@H]2[C@@H](C#N)N(C(=O)NC3CCCCC3)[C@H]2CO)cc1,15.6,-5.6
CCCC#Cc1cnc2c(c1)C(=O)N([C@@H](C)CO)C[C@@H](C)[C@@H](CN(C)Cc1ccccc1)O2,7.6,-45.0
CC(C)NC(=O)N(C)C[C@H]1OCCCC[C@H](C)Oc2ccc(NC(=O)NC3CCCCC3)cc2C(=O)N([C@@H](C)CO)C[C@H]1C,-4.4,-28.9
COc1ccc2c3c(n(C)c2c1)[C@@H](CO)N(C(=O)Nc1ccc(F)cc1)CC31CN(C(=O)c2ccccc2F)C1,-2.4,-91.8*
Cc1ccc(-c2ccc([C@H]3[C@H]4CN(C(=O)Nc5cccc(F)c5)CCCCN4[C@H]3CO)cc2)cc1,48.0,14.5
C[C@@H]1CN([C@@H](C)CO)S(=O)(=O)c2ccc(C3=CCCC3)cc2O[C@H]1CN(C)C(=O)c1cccnc1,-8.0,-9.1
